# NR3A LBD binder – NR3A (human) ligand-binding domain modulation | NR3A LBD differential scanning fluorimetry, Tm shift; 0% = protein alone, 100% = glycine-bound protein | Tm shift relative to glycine control, % at 25 µM | hit rate 2.5% among 340,000 | AID 1259313;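 active = melting temperature shift of at least 10% of the positive control shift, at one fixed dose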
# MPTP block – inhibitors of mitochondrial permeability transition pore | AID 602449 | inhibition, % at 10 µM | hit rate 1.4% among 360,000 | isolated mouse mitochondria, Ca2+ swelling absorbance, 30 min;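 active = inhibition of 50% or more, scaled per plate between neutral and stimulator controls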;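 also: 0% = DMSO wells given calcium and 100% = 1 mM EGTA wells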
# SKKanGAS inh – SKKanGAS growth inhibition | inhibition, % at 7.5 µM | hit rate 1.3% among 300,000 | S. pyogenes SKKanGAS, kanamycin growth, BacTiter-Glo, 6 h;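 active = mean replicate score, as percent of positive control median, at least 50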;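 also: strain carries kanamycin resistance gene driven by streptokinase promoter and grows in 40 µg/ml kanamycin; loss of luminescence reflects streptokinase promoter inhibition or plain growth inhibition; 0% = median of DMSO wells and 100% = positive control at its reference dose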
# CSC inhib – cancer stem cell inhibition | cancer stem cell-like cells viability, luminescence | inhibition, % at 7.5 µM | hit rate 1.1% among 300,000 | AID 2717; in the data active = inhibition above about 75%; tested in HMLE shEcad cells
# Mdm2-MdmX inh – inhibitors of human Mdm2/MdmX interaction; O15151+Q00987; SaOS-2 split-luciferase Mdm2/MdmX complementation, luminescence; inhibition, % at 8 µM; hit rate 3% among 330,000; AID 485346;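 active = inhibition of at least 50% at 8 µM in the primary screen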
# Target sequence (O15151 whole entry, looked up): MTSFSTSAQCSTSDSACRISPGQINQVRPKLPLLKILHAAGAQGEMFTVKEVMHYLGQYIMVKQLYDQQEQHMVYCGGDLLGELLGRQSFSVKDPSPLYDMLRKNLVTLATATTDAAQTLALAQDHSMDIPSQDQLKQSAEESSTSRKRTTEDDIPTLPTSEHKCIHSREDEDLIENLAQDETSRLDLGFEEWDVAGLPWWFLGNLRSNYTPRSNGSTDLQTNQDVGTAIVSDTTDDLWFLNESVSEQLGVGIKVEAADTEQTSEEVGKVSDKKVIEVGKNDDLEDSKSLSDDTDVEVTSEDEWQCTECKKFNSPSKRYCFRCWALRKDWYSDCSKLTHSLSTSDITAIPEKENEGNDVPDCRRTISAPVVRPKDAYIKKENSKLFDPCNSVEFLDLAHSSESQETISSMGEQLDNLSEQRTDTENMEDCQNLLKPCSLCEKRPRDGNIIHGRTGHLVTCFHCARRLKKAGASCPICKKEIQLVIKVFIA
# Target sequence (Q00987 whole entry, looked up): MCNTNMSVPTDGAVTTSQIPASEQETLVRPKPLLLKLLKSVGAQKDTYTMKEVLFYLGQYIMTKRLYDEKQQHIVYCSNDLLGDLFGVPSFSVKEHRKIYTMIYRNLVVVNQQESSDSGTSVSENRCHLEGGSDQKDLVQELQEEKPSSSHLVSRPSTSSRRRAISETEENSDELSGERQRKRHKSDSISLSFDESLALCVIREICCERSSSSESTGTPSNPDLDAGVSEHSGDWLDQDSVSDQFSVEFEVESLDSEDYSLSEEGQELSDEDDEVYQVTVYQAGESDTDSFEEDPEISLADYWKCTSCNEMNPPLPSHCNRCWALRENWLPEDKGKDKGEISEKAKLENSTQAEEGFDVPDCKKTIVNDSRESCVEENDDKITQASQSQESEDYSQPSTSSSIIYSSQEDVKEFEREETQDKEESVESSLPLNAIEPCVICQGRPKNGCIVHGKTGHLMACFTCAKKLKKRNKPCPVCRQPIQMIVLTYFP
# Beta cell apopt – blocks beta cell apoptosis | INS-1E cytokine-induced death, ATP luminescence, 48 h; percent of positive-control rescue, neutral wells zero | hit rate 0.8% among 300,000 | protection from apoptosis, % (test concentration not listed);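 active = Every replicate reaches about 75%, or at least half do and their mean reaches it too, limit read from the data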;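 also: 0% = cytokine-treated negative control wells and 100% = positive control rescue; higher means more ATP so stronger rescue from cytokine killing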
# * marks the source's active call; other numbers are inactive results; nt = not tested or not shown. Most compounds without a hit are left out; they make up all but 6.9% or so of the library.
SMILES,NR3A LBD binder,MPTP block,SKKanGAS inh,CSC inhib,Mdm2-MdmX inh,Beta cell apopt
COC(=O)N1C(=O)[C@](c2ccccc2)(C2CCCCC2)N1C(=O)OC,-1,1,9,16,46,1
COc1ccc(CCNC(=O)CCc2ccc(S(=O)(=O)NCC(C)C)cc2)cc1OC,-1,0,-24,-12,4,-1
COc1cccc(NC(=O)C2CCN(S(=O)(=O)c3ccc4c(c3)N(C(C)=O)CCO4)CC2)c1,18*,-2,5,-16,12,5
O=C(NNC1=C(C(=O)C(F)(F)F)CCC1)c1ccccc1Cl,-1,-14,16,56,7,9
COCCOC1CCN(C(=O)c2cc(COc3ccc(-n4cncn4)cc3)on2)CC1,0,-2,-4,7,13,-4
COc1ccc(C2CC(c3ccccc3)=NN2c2ccc(C(N)=O)cc2)cc1 (configuration not stated),-4,0,26,-11,12,3
CN(CC(=O)Nc1ccc(Cl)c(C(F)(F)F)c1)C(=O)CNC(=O)C1CCCCC1,0,-1,nt,-5,23,2
O=C(N/N=C/c1ccc2c(c1)OCO2)c1ccc(NC(=O)c2ccc(F)cc2)cc1,19*,1,12,16,9,5
Cc1ccc(C(=O)Cn2c(C)cc(C)c(C#N)c2=O)cc1,13*,2,-2,0,-7,-1
COc1ccc(NC(=O)COc2cccc(-n3cnnn3)c2)cc1,15*,0,1,nt,-35,2
O=C(N/N=C/c1ccc(Br)s1)c1cccs1,6,4,15,15,15,10
COc1ccc(S(=O)(=O)NCC(=O)NCc2cc(=O)n(C)c(=O)n2C)cc1C,1,1,-5,-2,19,-2
Cc1ccn(CC(=O)N/N=C/c2cc([N+](=O)[O-])ccc2O)n1,0,-11,11,nt,-27,nt
Cc1cc(NC(=S)N(CCCN2CCOCC2)Cc2ccco2)ccc1Cl,13*,2,-14,-8,14,-12
CCc1ccccc1NC(=O)Nc1ccc(F)cc1,0,39,5,-5,20,6
Cc1cccc(C2=NN(c3ccc(Br)cc3)[C@@H](C(=O)N3CCOC3=O)[C@@H]2c2ccc(Cl)cc2)c1,17*,-2,nt,nt,27,nt
COc1ccc(-c2c(-c3ccccc3OC)sc3ccccc23)cc1,3,12,5,20,19,21
CCOc1cc(/C=N\Nc2nc(Nc3ccccc3)nc(N3CCOCC3)n2)ccc1OC(=O)c1ccco1,5,0,26,12,41,6
COCCCNC(=O)c1ccc2nc([C@@H]3O[C@H](CO)[C@H](O)[C@H](O)[C@H]3O)[nH]c2c1,nt,0,nt,nt,nt,nt
O=C(COc1coc(CN2CCN(c3ccccc3)CC2)cc1=O)NC1CCCCC1,0,0,-11,-5,-11,nt
COc1ccc(CNC(=O)CN2C(=O)NC3(CCCCCCC3)C2=O)cc1,0,1,nt,2,27,-3
O=C1CC2(CCN(C(=O)COc3ccccc3F)CC2)Oc2ccccc21,1,-1,-3,-10,23,nt
Cc1c(C(=O)Nc2ccc(F)cc2)sc2ncn(CC(=O)N3CCCCC3)c(=O)c12,0,-2,-3,-10,7,3
O=C1CCCC(=O)C1=C1SCCCS1,11*,2,-1,-17,-16,2
COc1ccc(NC(=O)CN(C)C(=O)CNC(=O)c2ccc3ccccc3c2)cc1,0,0,nt,nt,-52,nt
SMILES,NR3A LBD binder,MPTP block,SKKanGAS inh,CSC inhib,Mdm2-MdmX inh,Beta cell apopt
Clc1ccc(-c2ccc(/C=N/Nc3cc(N4CCOCC4)nc(N4CCOCC4)n3)o2)cc1,-1,1,76*,93*,43,7
Nc1nnc(SCC(=O)Nc2ccc(S(=O)(=O)N3CCOCC3)cc2)s1,-2,-2,1,-11,-13,-1
COC(=O)[C@H](CC(C)C)NC(=O)Cn1cnc2c(OCc3ccccc3)ncnc21,97*,0,nt,nt,14,nt
Cc1cc(N2CCOCC2)n2ncc(-c3ccccc3)c2n1,-2,-1,-2,-5,39,100*
O=C(O)c1ccccc1C(=O)NNc1ccc(Cl)cc1,0,2,-3,91*,13,-4
Nc1nonc1-c1nc2ccccc2n1CC(=O)N/N=C\c1ccc(-c2ccc(Cl)cc2)o1,2,0,99*,-3,29,-8
CCc1nc2ccc(C(=O)NC3CCC(C)CC3)cc2nc1CC (configuration not stated),0,-2,7,-6,-14,-2
COc1ccc(NC(=O)c2ccccc2F)cc1Cl,30*,0,0,0,-41,-5
NC(=O)c1cc(S(=O)(=O)N2CCOCC2)cs1,2,1,3,-10,13,1
Cc1ccc(CNS(=O)(=O)c2c(C(=O)N3CCCCC3)c(C)n(C)c2C)o1,-1,-2,2,-8,-15,-2
Cc1cc(S(=O)(=O)NCc2ccccc2)ccc1OCC(=O)Nc1cccc([N+](=O)[O-])c1,11*,25,17,-4,47,2
O=C(COc1cccc(NC(=O)c2cccs2)c1)c1ccc(F)cc1,13*,-6,-8,-4,20,-5
COc1cccc(NC(=O)CSc2nnc(NC(=O)C3CC3)s2)c1,31*,1,9,15,-8,-3
COc1ccc(C(C(=O)NCC2CCCO2)N(C(=O)Cn2nnc3ccccc32)c2ccccc2C(C)=O)cc1OC (configuration not stated),-2,2,1,-10,13,-1
COc1ccc(N=C2SC(CC(=O)Nc3cccc(Cl)c3)C(=O)N2Cc2ccco2)cc1 (configuration not stated),12*,5,40,-5,41,-6
O=C(c1nc2ccccn2c1CNCCn1ccc2ccccc21)N1CCOCC1,-2,1,10,nt,-4,0
CC(C)(Oc1ccc(F)cc1)C(=O)OCC(=O)c1ccc(S(C)(=O)=O)cc1,1,-1,nt,-15,15,-3
Oc1ccc(C[C@H]2CNC(=S)N2CC2CCCN2C[C@H](Cc2ccc(O)cc2)N2C[C@H](Cc3ccc(O)cc3)N(CC3CCCCC3)C2=S)cc1 (some centres not stated),19*,-2,nt,nt,nt,nt
O=C(Nc1nnc(Cc2ccc(Cl)cc2)s1)c1cccs1,12*,4,-10,4,2,2
CCOC(=O)c1ccc(Nc2nc(C)nc3c2nnn3Cc2ccccc2)cc1,0,1,53*,8,13,nt
COc1ccc(/C=N\NC(=O)c2cc3c(ccc4ccccc43)o2)cc1O,25*,-1,nt,41,42,9

# High-throughput results as filed in PubChem.
